Assay outcomes (PubChem BioAssay)
PLK1 PBD block: inhibitors of human PLK1 polo-box domain binding. Plk1 PBD binding of FITC phosphopeptide, fluorescence polarization. Potency, µM, inactives show max response, negative = inhibition, hits mostly inhibitors. hit rate 2.8% among 360,000. P53350; note: series mostly up to about 57 µM; % is set by controls: 0 for no effect and ±100 for the full control effect; nearly all actives have a fitted effect of over 65% in size
JMJD2A Tudor: JMJD2A Tudor domain (human) inhibition | AlphaScreen JMJD2A-Tudor / H3K4me3 peptide binding | Potency, µM (series often up to 114 µM), for inactives: top-dose activity change, negative = inhibition, hits mostly inhibitors | hit rate 4.4% among 390,000 | AID 504339; note: % is set by controls: 0 for no effect and ±100 for the full control effect; nearly all actives have a fitted effect of over 50% in size
Sfp inh: blocks B. subtilis Sfp PPTase activity | Potency, µM, without a hit: largest response in the series, negative = inhibition, hits mostly inhibitors | Q9F4F7 | hit rate 3.5% among 310,000 | AID 1490 | Biochemical Sfp PPTase activity, qHTS;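 note: the enzyme is Sfp with the accession as filed and its product quenches rhodamine fluorescence; 0% = enzyme reaction without inhibitor and -100% = no enzyme wells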
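Sfp 15 nM + cpd, 15 min RT; start w/ rhodamine-CoA 5 uM, BHQ-2-YbbR 12.5 uM (final); 50 mM Hepes pH 7.6, 10 mM MgCl2, 0.01% NP-40, 0.01% BSA; read 525/598 nm at 0 and 30 min.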
G9a block: blocks human histone lysine methyltransferase G9a | Potency, µM (series often up to 102 µM), inactives show top-dose activity, negative = inhibition, actives largely listed as inhibitors | G9a H3K9 monomethylation, AlphaScreen, 2 h | AID 504332 | Q96KQ7 | hit rate 8.8% among 350,000; note: % is set by controls: 0 for no effect and ±100 for the full control effect; nearly all actives have a fitted effect of over 75% in size
Target sequence (Q96KQ7 913-1193 limits assumed): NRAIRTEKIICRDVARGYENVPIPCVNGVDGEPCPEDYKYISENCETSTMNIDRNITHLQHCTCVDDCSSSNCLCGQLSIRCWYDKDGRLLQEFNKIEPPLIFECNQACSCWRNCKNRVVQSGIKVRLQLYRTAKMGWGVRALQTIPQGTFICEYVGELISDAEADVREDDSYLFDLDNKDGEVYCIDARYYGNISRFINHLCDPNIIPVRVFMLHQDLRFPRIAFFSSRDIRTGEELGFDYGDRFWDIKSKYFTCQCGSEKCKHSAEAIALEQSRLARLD
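AlphaScreen read-out: biotin-H3K9 peptide (500 nM) methylation by 20 nM enzyme with 20 uM SAM, 2 h at room temperature after 15 min compound preincubation; anti-monomethyl H3K9 antibody plus donor/acceptor beads, 10 min dark.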
BAZ2B inh: blocks human BAZ2B; Q9UIF8; AlphaScreen BAZ2B-H3K14Ac peptide displacement; Potency, µM (top dose mostly 114 µM), for inactives: at the top dose activity change, negative = inhibition, actives largely listed as inhibitors; hit rate 4.4% among 360,000; AID 504333; note: % is set by controls: 0 for no effect and ±100 for the full control effect; nearly all actives have a fitted effect of over 60% in size
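Protein-peptide AlphaScreen: BAZ2B 50 nM, b-H3K14Ac 50 nM, 1x PBS pH 7.4 + 0.01% Tween-20. Preincubation 30 min RT; cpd 30 min RT (top 110 uM); beads 20 min RT, light-protected.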
HP1b chromo inh: inhibitors of HP1-beta chromodomain binding to methylated histone tails | P83916 | AlphaScreen HP1-beta / biotin-H3K9me3 peptide binding | Potency, µM (highest dose often 114 µM), for inactives: at the top dose activity change, negative = inhibition, hits mostly inhibitors | hit rate 0.56% among 390,000 | AID 540317; note: nearly all actives have a fitted effect of over 70% in size
Target sequence (P83916 whole entry, looked up): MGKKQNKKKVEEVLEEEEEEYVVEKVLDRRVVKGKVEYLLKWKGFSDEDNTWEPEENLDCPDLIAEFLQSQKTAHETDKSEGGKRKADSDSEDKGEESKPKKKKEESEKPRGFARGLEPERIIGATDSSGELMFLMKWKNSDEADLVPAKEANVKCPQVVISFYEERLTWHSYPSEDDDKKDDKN
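Compound inhibition of the preformed complex between 50 nM HP1-beta and 50 nM biotinylated H3K9me3 peptide was read by AlphaScreen. Buffer was PBS pH 7.4 with 0.01% Tween-20. Incubations ran 30 min at room temperature, with 10 ug/mL donor/acceptor beads.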
* = called active by the depositor; [ ] = remark or other dose. An excerpt weighted towards active compounds, which were near 12% of everything screened. Calls come from the whole dose curve; as a rule, active = well fitted curve in the direction sought with a large enough effect; inconclusive = small, poorly fitted or top-dose-only effect, or another doubt; inactive = no such curve, though single readings can be large; an effect the other way counts as inactive or inconclusive. Potency is the fitted concentration of half-maximal effect.

For COc1ccc(-c2csc3ncnc(N4CCN(c5ccccc5[N+](=O)[O-])CC4)c23)cc1 the results were PLK1 PBD block -20%, JMJD2A Tudor inconclusive, Sfp inh 6%, G9a block 14µM*, BAZ2B inh inconclusive and HP1b chromo inh inconclusive.
Screening COc1ccc(C=CC(=O)c2ccc(OCc3ccccc3)c(OC)c2)cc1OC returned PLK1 PBD block 6%.
Screening Cc1csc(CNc2ncnc3ccc(-c4ccc5c(c4)OCO5)cc23)c1 returned JMJD2A Tudor -14%, G9a block 4%[12.7 µM], BAZ2B inh 3% and HP1b chromo inh 77%.
Screening O=C(Nc1ccccc1N1CCOCC1)c1ccco1 returned PLK1 PBD block -14%, JMJD2A Tudor -8%, Sfp inh 13%, G9a block 17%, BAZ2B inh 5% and HP1b chromo inh 5%.
`O=C1c2ccccc2NC(c2ccco2)N1NS(=O)(=O)c1ccccc1` (centres undefined) gave PLK1 PBD block -9%, JMJD2A Tudor -3%, Sfp inh 21%, G9a block -25%, BAZ2B inh 0% and HP1b chromo inh 43%.
COCCn1c(C)cc(C2=NNC(=Nc3ccccc3F)SC2)c1C was read as PLK1 PBD block -16%, JMJD2A Tudor 89µM*, Sfp inh 35µM*, G9a block 7.9µM*, BAZ2B inh inconclusive and HP1b chromo inh -24%.
For Oc1ccc(C2C(c3ccccc3)=NN=C(c3ccccc3F)N2O)c(O)c1 (centres undefined) the results were PLK1 PBD block -13%, JMJD2A Tudor -31%, Sfp inh -7%, G9a block 50µM*, BAZ2B inh inconclusive and HP1b chromo inh -16%.
Screening CC(N)(C(=O)O)c1ccc(S(=O)(=O)O)cc1 (centres undefined) returned Sfp inh 50µM* and G9a block 18%[59 µM].
For CSc1cc(-c2ccccc2)[nH]c(=O)c1C#N the results were PLK1 PBD block -15%, JMJD2A Tudor 0%, Sfp inh 25%, G9a block -47%, BAZ2B inh -22% and HP1b chromo inh 63%.
O=C(c1ccco1)N1CCC[C@@]2(CCN(c3cccc(-c4ccccc4)c3)C2)C1 was read as Sfp inh -12% and G9a block -7%[12.7 µM].
Screening CCOC(=O)C1=C(C)OC(N)=C(C#N)C1c1ccc(OC)c(CSc2ccccn2)c1 (centres undefined) returned PLK1 PBD block -5%, JMJD2A Tudor inconclusive, Sfp inh -10%, G9a block 22µM*, BAZ2B inh inconclusive and HP1b chromo inh 20%.
`O=C(O)c1ccc(N/N=C/c2cn(Cc3ccc(F)cc3)c3ccccc23)cc1` gave PLK1 PBD block 24µM*, JMJD2A Tudor 56µM*, Sfp inh -13%, G9a block 45µM*, BAZ2B inh 45µM* and HP1b chromo inh -31%.
`COc1cc(C(c2c(O)cc(C)[nH]c2=O)c2c(O)cc(C)[nH]c2=O)ccc1O` gave PLK1 PBD block -11%, JMJD2A Tudor -11%, Sfp inh 7%, G9a block -6%, BAZ2B inh -3% and HP1b chromo inh -10%.
CCc1ccc(C(=O)c2cn(CC(=O)Nc3cc(OC)ccc3OC)c3nc(C)ccc3c2=O)cc1 was read as JMJD2A Tudor -28%, G9a block -25%[59 µM], BAZ2B inh -34% and HP1b chromo inh 0%.
Screening CCN(C(=O)c1c(C)oc2ncn(CC(C)C)c(=O)c12)c1cccc(Cl)c1 returned JMJD2A Tudor -14%, G9a block -25%[59 µM], BAZ2B inh 12%[57.1 µM] and HP1b chromo inh 19%.
`COc1ccc(Cl)cc1NC(=O)C/C(C)=N/NC(=O)c1ccc(O)cc1` gave PLK1 PBD block -9%, JMJD2A Tudor -12%, Sfp inh 11%, G9a block 71µM*, BAZ2B inh -28% and HP1b chromo inh 30%.
